In PubChem BioAssay AID463173 (ICCB-Longwood Screening Facility, Harvard Medical School, 2010):
The campaign covered roughly 52,000 compounds. About 4,300 (8.3%) were called active. Many of the other results were omitted from the sample, so actives are more common in it than they were. A number with no mark means an inactive call. No stated cut-off is given here; in the data, active means survival mostly below about 52% (no sharp cut-off); inactive means mostly above about 56%.

These compounds were tested on DeltatarO mutant (assay: growth inhibition of S. aureus wild type versus tarO mutant, primary screen, teichoic acid synthesis inhibitors, RN4220, OD600 (AID 463173)). Settings: OD600, 18 h, hits give low values, screened at 18.75 µg/mL (by protocol).
For `CCOC(=O)c1ccc(NC2=CC(c3ccc(F)cc3)N(c3ccc(C(=O)OCC)cc3)C2=O)cc1` (configuration not stated), the survival was 66%.
With `CC(Sc1nnc(-c2ccccc2Br)o1)C(=O)Nc1cccc(Cl)c1` (configuration not stated) the survival was 34% (active).
For `COc1ccc(S(=O)(=O)NCC(c2ccco2)N2CCN(c3ccc(F)cc3)CC2)cc1` (configuration not stated), the survival was 84%.
With `Cc1ccc(C)c(NC(=O)C2CCCN2S(=O)(=O)c2ccc3c(c2)n(C)c(=O)c(=O)n3C)c1` (configuration not stated) the survival was 38% (active).
For `COc1cc2c(cc1OC)-c1n[nH]c(=S)n1C(C)(C)C2`, the survival was 90%.
`COc1cccc(C2=NS(=O)(=O)N(C)C(C(=O)Nc3cccc(O)c3)=C2)c1` gave a survival of 70%.
`CSc1ncc(C(=O)N2CCN(c3cc(C)ccc3C)CC2)c(C)n1` was tested, and the survival was 72%.
`Cc1c(C(=O)NCc2cccc(Br)c2)oc2ccc3c(c12)C(=O)CC(C)(C)O3` gave a survival of 61%.
Compound `Cc1ccc(NC(=O)c2cc3c(=O)[nH]c4ccccc4c3n2C)cc1F` has a survival of 83%.
For `COc1cccc(NC(=O)c2cc(CN3CCOCC3)on2)c1`, the survival was 88%.
In the case of `Fc1ccc(-c2nc(-c3cccs3)c(-c3cccs3)[nH]2)cc1`, the survival is reported as 64%.
Compound `COc1cccc(-n2cc(C(=O)Nc3cc(C)c(Cl)cc3OC)c3ccccc3c2=O)c1` has a survival of 56%.
In the case of `CS(=O)(=O)c1ncc(Cl)c(C(=O)Nc2c(C(=O)c3ccc(Cl)cc3)oc3ccccc23)n1`, the survival is reported as 109%.
In the case of `COc1ccccc1-c1c(C)nn2c(C(F)(F)F)cc(-c3ccccc3)nc12`, the survival is reported as 41%.
Compound `CC1CCN(S(=O)(=O)c2cn(CC(=O)Nc3ccc(F)c(Cl)c3)c(=O)c3ccccc23)CC1` has a survival of 73%.
For `Cc1ccc(-n2nc(C)c3c(C)cc(=O)n(CC(=O)Nc4cc(Cl)ccc4C)c32)cc1`, the survival was 125%.
Work on `COc1cccc(-c2nnc(SCC(=O)N3CCc4ccccc43)o2)c1` yielded a survival of 70%.
`CC1CCc2c(sc3nnn(CC(=O)Nc4cccc(C(F)(F)F)c4)c(=O)c23)C1` (configuration not stated) showed a survival of 70%.
In the case of `O=C(NCCc1nc2ccccc2[nH]1)c1ccc(F)cc1`, the survival is reported as 81%.
In the case of `Cc1ccc(-c2nc3sccn3c2Nc2ccc(C)c(C)c2)cc1`, the survival is reported as 36% (active).
`CN1C(=O)CC(=O)N(C)c2cc(S(=O)(=O)N(C)Cc3ccccc3)ccc21` was tested, and the survival was 3% (active).
With `COC(=O)c1cc2sccc2n1CC(=O)Nc1cc(Cl)ccc1OC` the survival was 99%.
`COc1ccccc1NC(=O)CN(c1cc(C)cc(C)c1)S(=O)(=O)c1c(C)[nH]c(=O)[nH]c1=O` was tested, and the survival was 118%.
With `CCOC(=O)C1CCN(c2nc3ccccc3nc2Cl)CC1` the survival was -24% (active).
`Cc1nn(-c2ccccc2)c(OC(=O)C(C)(C)C)c1Sc1ccccc1` gave a survival of 62%.
In the case of `N#C/C(=C/c1ccc(O)cc1)c1nc(-c2ccc(-c3ccccc3)cc2)cs1`, the survival is reported as 9% (active).
For `COc1cccc(C(=O)N2c3nc(-c4ccco4)nn3C3(CCCCC3)[C@@H]3CCCC[C@@H]32)c1`, the survival was 95%.
`COc1ccc(NS(=O)(=O)c2ccc3c(c2)CCN3C(=O)C2CC2)cc1OC` gave a survival of 86%.
For `CCn1nnc2cc(C(=O)Nc3ccc(OC)cc3)ccc21`, the survival was 102%.
In the case of `CCc1ccc(CSc2nc(-c3ccc(OC)cc3)nc3c2Cc2c(CO)cnc(C)c2O3)cc1`, the survival is reported as 72%.
In the case of `Fc1ccc(-n2ncc3c(Nc4ccc5c(c4)OCCO5)ncnc32)cc1`, the survival is reported as 97%.
`CCc1ccc(OCC(=O)Nc2ccc3c(c2)c2ccccc2n3CC)cc1` was tested, and the survival was 51%.
In the case of `CCCCOC(=O)c1cccc(NC(=O)c2cc3ccccc3o2)c1`, the survival is reported as 1% (active).
`CCC(=O)N1CCc2cc(S(=O)(=O)NC(Cc3ccccc3)C(=O)NCc3ccccc3)ccc21` (configuration not stated) gave a survival of 65%.
With `CCOc1ccc(OCC)c(NC(=O)c2cc3ccccn3n2)c1` the survival was 87%.
With `Cc1ccc(NS(=O)(=O)c2ccc3c(c2)CCCN3C(=O)C2CCC2)c(C)c1` the survival was 85%.
`CC(C(=O)NCc1ccccc1)N1Cc2ccccc2C1=O` (configuration not stated) was tested, and the survival was 95%.
`COC(=O)c1ccccc1NC(=O)CSc1cc(-c2ccccc2)nc(C)n1` was tested, and the survival was 71%.
In the case of `Cc1cccc(Cn2c(Cc3ccccc3)nc3ccccc32)c1`, the survival is reported as 22% (active).
For `Cc1ccccc1OCCSc1nc2ccc(NC(=O)c3ccccc3)cc2s1`, the survival was 57%.
For `Cn1nnc2c(N3CCN(c4ccccc4)CC3)ncnc21`, the survival was 74%.
With `COc1ccc(-c2cc(C(F)(F)F)nc(SCCC(=O)Nc3ccccc3F)n2)cc1` the survival was 77%.
With `COc1ccc(C)cc1NC(=O)C(NS(=O)(=O)c1cccs1)c1ccccc1` (configuration not stated) the survival was 11% (active).
Compound `CC(=O)Nc1nonc1-c1nnc(SCC(=O)Nc2c(C)cccc2C)n1-c1ccccc1` has a survival of 56%.
Work on `O=C1CCC(=O)N1CNc1ccccc1` yielded a survival of 85%.
Compound `Cc1cccc(CNC(=O)c2ccc3nc(Cc4ccccc4)oc3c2)c1` has a survival of 124%.
Work on `CCOc1ccc(N2CC(NC(=O)Cc3cccs3)CC2=O)cc1` (configuration not stated) yielded a survival of 73%.
In the case of `COCCCn1c(SCC(=O)Nc2ccccc2OC)nc2c(sc3ccccc32)c1=O`, the survival is reported as 77%.
For `CCCCC(=O)Nc1cccc(-c2nc3ccccc3s2)c1`, the survival was 41% (active).
`COC(=O)c1sccc1S(=O)(=O)N(CC(=O)Nc1cc(C)cc(C)c1)c1ccc(Cl)cc1` showed a survival of 88%.
Work on `O=C(NC1CCCC1)C1CCCN(S(=O)(=O)c2ccc(-n3cnnn3)cc2)C1` (configuration not stated) yielded a survival of 72%.
With `CCOc1ccc(-n2c(=O)c3c(C)c(C(=O)N(C)C)sc3n(CC(=O)Nc3c(C)cc(C)cc3C)c2=O)cc1` the survival was 72%.
With `CCN(CC)C(=O)Cn1c(=O)n(Cc2ccc(C(=O)NCc3ccccc3Cl)cc2)c(=O)c2ccccc21` the survival was 115%.
`Cc1ccc2onc(CC(=O)N3CCN(c4cccc(C)c4C)CC3)c2c1` was tested, and the survival was 39% (active).
In the case of `CCOc1ccccc1C(=O)Nc1cccc(-c2nc3ccccc3s2)c1`, the survival is reported as 41% (active).
For `CCCCN(C(=O)c1cccc(S(=O)(=O)N2CCCCC2)c1)C1CCS(=O)(=O)C1` (configuration not stated), the survival was 117%.
For `Cc1cccc(-n2cnc3cc(C(=O)NC4CCCCCC4)ccc32)c1`, the survival was 106%.
